Reference: PubChem BioAssay AID1030 (National Center for Advancing Translational Sciences (NCATS), 2008)
In all, about 220,000 compounds went through this assay and about 16,000 (7.3%) were called active. Roughly 25% stayed inconclusive and do not appear here. The sample holds actives, similar compounds and a random draw of the others, so the mix is not that of the screen. Calls come from the whole dose curve; as a rule, active = well fitted inhibition curve with a large enough effect (not every such curve was filed as active); inconclusive = small, poorly fitted or top-dose-only effect, or another doubt; inactive = no such curve, though single readings can be large or run the other way.

Biological target: Aldehyde dehydrogenase 1A1 (Homo sapiens) (UniProt P00352)
Sequence (P00352 whole entry, looked up): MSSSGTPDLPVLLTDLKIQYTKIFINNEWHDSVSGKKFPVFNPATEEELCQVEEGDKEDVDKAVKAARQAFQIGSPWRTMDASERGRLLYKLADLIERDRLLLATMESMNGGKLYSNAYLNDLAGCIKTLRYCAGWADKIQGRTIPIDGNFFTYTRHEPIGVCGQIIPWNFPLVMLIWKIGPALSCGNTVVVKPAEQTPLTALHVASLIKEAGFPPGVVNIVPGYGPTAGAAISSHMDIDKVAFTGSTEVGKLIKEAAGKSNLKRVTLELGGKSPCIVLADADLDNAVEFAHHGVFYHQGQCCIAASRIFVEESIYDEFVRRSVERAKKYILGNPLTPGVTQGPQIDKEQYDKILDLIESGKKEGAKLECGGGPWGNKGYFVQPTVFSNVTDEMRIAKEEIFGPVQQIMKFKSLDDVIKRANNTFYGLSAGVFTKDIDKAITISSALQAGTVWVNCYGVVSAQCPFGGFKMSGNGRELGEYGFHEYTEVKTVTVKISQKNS
Experiment: qHTS Assay for Inhibitors of Aldehyde Dehydrogenase 1 (ALDH1A1)
Details: Purified ALDH1A1, NADH fluorescence, propionaldehyde substrate; series mostly up to 75.3 µM
Potency is the fitted concentration of half-maximal effect.

Potency, inactive:
Cc1ccccc1NC(=O)c1nn(-c2ccc(F)c(F)c2)ccc1=O
C=CCOC(=O)c1ccccc1C(=O)OCC=C
Cc1ccc(NC(=O)CN2CCCCC2)c2c1CC(C)(C)O2
O=c1[nH]n2c(=O)c3c([nH]c2c1N=Nc1ccccc1)CCC3
Cc1[nH]c2ccccc2c1-c1ccc(Cl)nn1
CC(=O)c1sc(NC(=O)CCCOc2ccccc2C)nc1C
CC(CCO)Nc1nc2c([nH]1)c(=O)n(C)c(=O)n2C (configuration not stated)
CCOc1ccc(N(CC(=O)NCCc2ccc(OC)cc2)S(C)(=O)=O)cc1
COc1ccc(/C=N/NC(=O)C(C)N(c2ccc(OC)cc2)S(C)(=O)=O)cc1 (configuration not stated)
CC(=O)Oc1ccccc1C1=NN(C(C)=O)C(c2ccccc2)C1 (configuration not stated)
Cc1ccc(Cl)cc1NC(=O)c1ccccn1
CC(C)(C)c1ccc(/C=C/C(=O)NC2CCS(=O)(=O)C2)cc1 (configuration not stated)
Cc1ccccc1NS(=O)(=O)CCCCC(Cl)(Cl)Cl
CCCCNC(=O)N1CCN(S(C)(=O)=O)CC1
COc1cccc(C(=O)Nc2cccnc2)c1OC
N/C(=N\OC(=O)c1ccc([N+](=O)[O-])cc1)c1ccccn1
CCN(CC)C(=O)CSc1nc2ccccc2o1
Cc1ccccc1-c1nnc(SCC(=O)NCc2ccc3c(c2)OCO3)n1C
O=C(NCCc1c[nH]c2ccccc12)c1cc2ccccc2oc1=O
CC/C=C\C/C=C\C/C=C\C/C=C\C/C=C\C/C=C\CCC(=O)NCCc1ccc(O)c(O)c1
Cc1ccc(Cl)cc1NC(=S)N(CCN(C)C)Cc1cccs1
CC(C)n1c(-c2ccncc2)n[nH]c1=S
CCC(C)NC(=O)c1nn(C)c(=O)c2ccccc12 (configuration not stated)
CCC(C)(C)NC(=O)/C=C/c1cc(OC)c(OC)c(S(=O)(=O)N2CCc3ccccc32)c1
CCOC(=O)c1ccccc1C(=O)N1CCOCCOCCOCC1
CCOc1ccc(Br)cc1S(=O)(=O)N1CCC(C(=O)O)CC1
CC(C)CN1CCNC(=O)C1CC(=O)N(C)CC1CCOCC1 (configuration not stated)
NC(=O)Cc1nc2scc(-c3ccc(Cl)cc3)c2c(=O)[nH]1
Cc1cc(C)nc(NC(=O)C(C)N2C(=O)c3ccccc3C2=O)n1 (configuration not stated)
N/C(=N\S(=O)(=O)c1cc(C(F)(F)F)cc(C(F)(F)F)c1)c1cccs1
Cc1ccc(NC(=S)NC2CCCC2)cc1
CC(C)(C)C(=O)CCN1C(=O)C2(OCCO2)c2ccccc21
Cc1ccc(S(=O)(=O)N(C)CC(=O)OCC(=O)N2CC(=O)Nc3ccccc32)cc1
COc1ccccc1OCCNC(=O)c1cc([N+](=O)[O-])cc([N+](=O)[O-])c1
CCC1SC(CC)C(=O)N(CC(=O)NC2CCCCC2)C1=O (configuration not stated)
CC(C)(O)C(=O)NN(C(=O)c1ccccc1)c1cccc(Br)c1
Cc1ccc(S(=O)(=O)N(C)C)cc1NC(=O)c1ccccc1Br
CCO[C@H]1OC(C(=O)O)=C[C@@H](C2CCCCC2)[C@@H]1CCCO
COc1cc(/C=N\Nc2ccc([N+](=O)[O-])cn2)ccc1OCC(=O)O
COc1ccc(/C=N/NC(=O)Cn2cc(C(F)(F)F)ccc2=O)cc1
COc1ccc(/C=C/C(=O)c2ccc(NS(=O)(=O)c3ccc(C)cc3)cc2)cc1O
COc1cc(CNC2CCCCC2)c(Br)cc1OC1CCCC1
CC(=O)OC1C([N+]2(C)CCCCC2)C[C@H]2C3CC[C@H]4C[C@H](OC(C)=O)C([N+]5(C)CCCCC5)CC4(C)C3CCC12C (some centres not stated)
C=CCn1c(-c2ccccc2OCC)n[nH]c1=S
CCOC(=O)/C(C#N)=C/c1cn(CCC(=O)O)nc1-c1ccc(Br)cc1
O=C(CSc1nc2ccc(Nc3nc(N4CCOCC4)nc(N4CCOCC4)n3)cc2s1)NCc1ccco1
CCNC(=S)N1CCN(C(=O)c2ccco2)CC1
CC[N+]1(CC)CC2=Cc3ccccc3CC2C1 (configuration not stated)
O=C(Nc1ccc(NC(=O)c2ccco2)c(Cl)c1)c1cccc([N+](=O)[O-])c1
Cc1ccc(OCC(=O)NNC(=S)NCc2ccccc2)cc1
CCCc1cc(-c2n[nH]c(=S)n2CC)c2ccccc2n1
O=C(Nc1ccc(N2CCN(C(=O)C3CC3)CC2)cc1)c1cccs1
O=C(O)CCCC(=O)Nc1ccc(Oc2cccc(C(F)(F)F)c2)nc1
COCCNC(=S)N1CCC(NC(=O)C23CC4CC(CC(C4)C2)C3)CC1
Cc1nc(C)c(-c2csc(NCCc3ccccc3)n2)s1
CCOC(=O)C1=C(C)Nc2nc3ccccc3n2C1c1cccs1 (configuration not stated)
CN(CC(=O)N1CCN(c2ccccc2)CC1)S(=O)(=O)c1cccs1
CC(=O)NC(CC(=O)O)c1ccc(F)cc1 (configuration not stated)
CC(C)(C)c1cnnn1-c1ccc([N+](=O)[O-])cc1
COc1ccc(CCNC(=O)CSc2nc3[nH]ncc3c(=O)n2-c2cccc(C(F)(F)F)c2)cc1OC
O=C(C/C(=N\NC(=O)c1ccccc1Br)C(F)(F)F)c1cccs1
Brc1ccc2ncnc(NCc3cccnc3)c2c1
CN1CCN(/N=C/c2ccc(-c3ccc([N+](=O)[O-])cc3)o2)CC1
COc1ccc(-c2csc(NC(=O)c3ccc(N4C(=O)CCC4=O)cc3)n2)cc1OC
N#C/C=C(/c1ccc(F)cc1)N1CCOCC1
O=C(NNC(=S)NCCCN1CCOCC1)c1ccncc1
Cc1ccc(-n2c(C)cc(C(=O)CN3C(=O)C(=O)N(C4CCCC4)C3=O)c2C)cc1
Cc1cccc(CN2CCN(Cc3cnn(-c4ccccc4F)c3)CC2CCO)n1 (configuration not stated)
c1ccc2c(CSCc3nc4ccccc4[nH]3)cccc2c1
CCOC(=O)C1(S(=O)(=O)c2ccccc2)CCN(Cc2ccccc2)CC1
OCCNCc1cccc(OCc2ccccc2Cl)c1
COc1ccccc1N1CCN(c2ccc([N+](=O)[O-])nc2)CC1
O=C(CSc1ccc(-c2cccs2)nn1)Nc1ccccc1F
C=CCN(CC=C)CCOc1ccccc1[N+](=O)[O-]
COc1ccc2cc(-c3[nH]ncc3CNCCn3nc(C)cc3C)ccc2c1
CCn1cc(C(=O)NCc2ccc3c(c2)OCO3)c2cc(OC)c(OC)cc2c1=O
CCOC(=O)/C=C/C(=O)OCC(=O)NC(c1ccccc1)c1ccccc1
CCNC(=O)CC1C(=O)N(c2ccc(F)cc2)C(=O)N1CCc1sccc1C (configuration not stated)
CCCC(=O)Nc1cc(OCC)c(NC(=O)NC2CCCCC2)cc1OCC
CCN(CC)CCCNC(=O)Cn1cnc2sc(C)c(S(=O)(=O)N3CCN(c4ncccn4)CC3)c2c1=O
Clc1ccc(N/N=C/c2cccs2)nn1
CCN(CC)S(=O)(=O)c1ccc(N2CCOCC2)c(NC(=O)C2COc3ccccc3O2)c1 (configuration not stated)
OCCC#Cc1ccc(CN2CCN(Cc3ccsc3)C(CCO)C2)cc1 (configuration not stated)
O=c1[nH]c(SCc2ccccc2)nnc1-c1ccccc1
Cc1cccc(C(=O)NNC(=O)c2cccc([N+](=O)[O-])c2)c1
CCc1ccc(NC(=O)CSc2nc3ccccc3c(=O)n2CCN2CCOCC2)cc1

Potency, active:
COc1ccc(CCNC(=O)CC2SC(=Nc3cc(C)cc(C)c3)NC2=O)cc1OC (configuration not stated) 12.6 µM
O=C(Nc1nc(-c2ccncc2)cs1)C1COc2ccccc2O1 (configuration not stated) 3.55 µM
O=C(NCc1nnc(SCC(=O)N2CCC(Cc3ccccc3)CC2)o1)c1ccco1 14.1 µM
COc1cccc(NCCC(=O)c2cccc([N+](=O)[O-])c2)c1 0.224 µM
C#CCN1C(=O)C(O)(CC(=O)c2cc(OC)ccc2OC)c2ccccc21 (configuration not stated) 3.55 µM
CCOc1ccc(-n2c(N)c(C(=O)NCC3CCCO3)sc2=S)cc1 (configuration not stated) 15.8 µM
CCn1c(Cc2cccs2)nnc1SCC(=O)c1ccc(C)cc1 22.4 µM
C=CCn1c(=O)c2ccccc2n2c(SCC(=O)N3CCCc4ccccc43)nnc12 4.47 µM
COc1cc(OC)c(-n2c(C)cc(C=O)c2C)cc1Cl 7.08 µM
Cn1c(=O)c([N+](=O)[O-])c(Oc2ccccc2)c2ccccc21 17.8 µM
CN(C)CCCn1c(SCCN2C(=O)c3ccccc3C2=O)nc2ccccc2c1=O 20 µM
COc1cccc(NS(=O)(=O)c2ccc3[nH]cc(C(=O)NCCCOC(C)C)c(=O)c3c2)c1 11.2 µM
CCCCCn1c(SCCC(C)C)nc2c1c(=O)[nH]c(=O)n2C 22.4 µM
O=C(CS(=O)(=O)Cc1ccccc1)NCC1CCCO1 (configuration not stated) 25.1 µM
Oc1ccc(-c2onc3ccc(Cl)cc23)cc1 11.2 µM
C=CCN1C(=O)C(O)(CC(=O)c2ccc(Cl)cc2)c2ccccc21 (configuration not stated) 0.447 µM
Cc1c(C(=O)CN2CCOCC2)[nH]c2ccccc12 15 µM
CN1CC(c2ccccc2)C2(COc3ccccc3C2=O)C12C(=O)Nc1ccccc12 (configuration not stated) 7.94 µM
CCc1ccc2ncc(C(=O)c3ccccc3)c(N3CCOCC3)c2c1 4.47 µM
O=C(/C=C/c1ccc(Cl)cc1Cl)c1cccnc1 10 µM
CCOc1cc(C(=S)N2CCOCC2)ccc1O 8.91 µM
